Results taken from PubChem BioAssay (NCI).
Values joined by “and” are separate entries in the source; they are usually repeats but may differ in a detail not shown here. Equal values may be shown once. About 79,000 compounds went through this panel and 15% of them were active in at least one assay; those are over-represented in the sample as a whole. Values without a mark were called inactive. Active and inactive are the calls of the source. Rule as the data show it: active = growth inhibition above about 70%; inactive = the rest.

Experiments:
[1] = NCI Yeast Anticancer Drug Screen. Data for the rad50 strain (AID 155);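 also: 0% = growth of vehicle-only cultures of the same strain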; conditions: S. cerevisiae rad50 strain growth inhibition; at 50.0 µM; stronger effect = higher value
Method in brief: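 Vehicle-treated cultures provide the reference for the growth inhibition reported for compound-exposed, repair-deficient yeast.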

[2] = NCI Yeast Anticancer Drug Screen. Data for the mec2-1 strain (AID 157); conditions: S. cerevisiae mec2-1 strain, at 50.0 µM, stronger effect = higher value
Method in brief: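 Yeast mec2-1 mutant treated with compound. Readout: growth inhibition vs vehicle controls.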

[3] = NCI Yeast Anticancer Drug Screen. Data for the sgs1 mgt1 strain (AID 161);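 also: 0% = growth of cultures given vehicle only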; conditions: S. cerevisiae sgs1 mgt1 strain, at 50.0 µM, stronger effect = higher value
Method in brief: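 Inhibition of yeast growth, normalised to vehicle-treated controls, is reported for a strain bearing genetic alterations in DNA damage repair.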

[4] = NCI Yeast Anticancer Drug Screen. Data for the cln2 rad14 strain (AID 165);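 also: 0% = growth equal to vehicle treated cultures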; conditions: S. cerevisiae cln2 rad14 strain, at 50.0 µM, stronger effect = higher value
Method in brief: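 cln2 rad14 yeast strain; compound exposure; growth inhibition read vs vehicle controls.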

[5] = NCI Yeast Anticancer Drug Screen. Data for the bub3 strain (AID 167); conditions: S. cerevisiae bub3 mutant strain, at 50.0 µM, stronger effect = higher value
Method in brief: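 Mutant yeast screening strain plus compound; vehicle-treated cultures serve as the 0% inhibition reference.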

[6] = NCI Yeast Anticancer Drug Screen. Data for the mlh1 rad18 strain (AID 175); conditions: S. cerevisiae mlh1 rad18 strain growth inhibition; at 50.0 µM; stronger effect = higher value
Method in brief: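 Yeast w/ defined DNA-repair lesions; compound exposure; growth vs vehicle controls → % inhibition.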

Row | SMILES | growth inhibition [1] | growth inhibition [2] | growth inhibition [3] | growth inhibition [4] | growth inhibition [5] | growth inhibition [6]
1 | Cc1c(Cl)cccc1NC(=O)C(=O)C1C(=O)NC(=O)NC1=O | -10.8% | -10.8% | -13.8% | -6% | -17.8% | -17.9%
2 | Cc1c(O)c(O)c(C)c(CCN)c1O | 15.4% | 19.8% | 22.1% | -26.8% | 25.1% | 27.9%
3 | CC12CCC3C(CC=C4CC(=O)CCC43CCO)C1CCC2Oc1ccccc1 (stereo not drawn) | 5.3% | -11.9% | -2.45% | 16.4% | 23.7% | 13.3%
4 | Cc1cc2n[se]nc2cc1C | 18.3% | -9.15% | 20.6% | 6.3% | -6.65% | 21.7%
5 | COc1cc(C(CC(C)=O)c2cc3c(cc2OC(C)=O)OCO3)cc(OC)c1OC (stereo not drawn) | 18.8% | 4.4% | -0.9% | -9.1% | 10.8% | 21.9%
6 | Cc1c(OCC(=O)N/N=C/c2ccc(N(CCCl)CCCl)cc2)ccc2c(=O)c3ccccc3oc12 | -1.95% | -10.3% | -3.15% | -15.5% | 13.8% | -8.35%
7 | OC[P+](CO)(CO)CO | -2.8% | 1.05% | -8.15% | -24.9% | 14.7% | -5.9%
8 | CC(=O)OC1CC2(O)C(CCC3(C)C(c4ccc(=O)oc4)CCC32O)C2(C)C1=CC(O)C1OC12 (stereo not drawn) | 3.95% | 6.85% | -12.4% | -1.7% | -2% | -13.9%
9 | c1ccc2c(c1)CN1Cc3ccccc3C2C1 | 6.6% | -12.3% | -13.5% | -13.7% | 2.65% | -6.35%
10 | COC(=O)N/N=C(/CCN1CCCC1)CC(c1ccccc1)c1c(O)c2ccccc2oc1=O (stereo not drawn) | 19.4% | -4.45% | 10% | 9.2% | 8.7% | 14.9%
11 | CC(=O)NC(ON1C(=O)COc2ccccc21)C(Cl)(Cl)Cl (stereo not drawn) | 27.6% | -16.8% | -13.2% | 10.2% | 26.6% | 7.95%
12 | COP(=O)(OC)C(=O)c1ccc(C)cc1 | 14.7% | -6.05% | 1.55% | -36.8% | 15.9% | -7%
13 | CCC1(c2ccccc2)C(=O)N(C)C(=O)N(CCCl)C1=O (stereo not drawn) | 12.5% | 8.15% | -0.8% | -34.5% | 22.3% | 3.85%
14 | CNCC(=O)c1ccc(O)c(O)c1 | 2.4% | -10.1% | -30.6% | -9.35% | -38.9% | -6.75%
15 | NC(=O)OCC(O)c1ccccc1 (stereo not drawn) | -11.6% | 10% | -22.6% | -27.8% | -19.9% | 2.2%
16 | O=C(O)CN(CCN(CC(=O)O)CC(=O)O)CC(=O)O.[Co+2] | 0.25% | -3.85% | 13.2% | 19.1% | 16.4% | 7.45%
17 | O=S(=O)(c1ccc(O)cc1)c1ccc(O)cc1 | -5.25% and 0.75% | -2.8% and -7.6% | -3.75% and -4.95% | -11.7% and -36.2% | 1.85% and -8.15% | 2.55% and -4.05%
18 | O.[Co].[NH2-].[NH2-].[NH2-].[NH2-].[NH2-] | 27.9% | -27.1% | 36.2% | 12.8% | 24.2% | 33.4%
19 | CCN1CCC(OC(=O)c2ccccc2)(c2nccc3ccccc23)CC1 | -5.85% | 0.95% | 7.05% | 9.05% | 9.75% | 8.9%
20 | C=CC(C)(C)C12CC3C(=O)N/C(=C\c4cnc[nH]4)C(=O)N3C1Nc1ccccc12 (stereo not drawn) | -33.4% | -11% | 8.15% | 1.45% | -6.3% | -14.8%
21 | C/C=C/C(C)C1(CC)C(=O)NC(=S)NC1=O (stereo not drawn) | 8.8% | 9.65% | 9% | 10.6% | -11.3% | -13.1%
22 | CN1CCCC2(CCCc3ccccc32)C1 (stereo not drawn) | 14.2% | -33.1% | -25.9% | 15.3% | -13.3% | -5.2%
23 | CCC[CH2][Sn]([CH2]CCC)([CH2]CCC)[CH2]CC[N+](C)(CCO)CCO.CS(=O)(=O)[O-] | 99.4% (active) | 99.2% (active) | 99.7% (active) | 99.3% (active) | 99.5% (active) | 99.2% (active)
24 | [Cl][Co][Cl].[NH-]CC[NH-].[NH-]CC[NH-] | 19.2% and -9.85% | 9.3% and 29.6% | 25.2% and -4.55% | -9.95% and 9.2% | 36.7% and 2.4% | 37% and -23.4%

Row | SMILES | growth inhibition [1] | growth inhibition [2] | growth inhibition [3] | growth inhibition [4] | growth inhibition [5] | growth inhibition [6]
25 | Nc1ccncc1 | 4.35% | -5.45% | 10% | 10.9% | -2.55% | 4.45%
26 | CC(=O)N1CCCN(C)/C1=N/[N+](=O)[O-] | -20.1% | -14.8% | -6.7% | -10.9% | -15.4% | -13.9%
27 | ClCCCCl | 13.2% | -15.8% | -3.85% | -7.4% | 4.9% | -27.6%
28 | O=C(NCCN1CCOCC1)c1ccc2cc(C(=O)N3CC(CCl)c4ccc([N+](=O)[O-])cc43)[nH]c2c1 (stereo not drawn) | 88.5% (active) | 92.2% (active) | 88% (active) | 88.8% (active) | 89.8% (active) | 89.9% (active)
29 | CCOP(=O)(NCCc1ccccc1)OCC | -36.6% | -37.4% | -7.3% | -3.9% | -33% | -12.4%
30 | C/C=C(\CC)C1(C(C)C)C(=O)NC(=O)NC1=O | 12.2% | -1.35% | -6.3% | -33.9% | 2% | 10.4%
31 | [Be]=[Se] | -21.1% | -0.4% | -2.9% | 2.1% | -11.4% | 29.7%
32 | NCCN.NCCN.[Cl-].[O]=[Os+2]=[O] | 0.8% and 3.45% | -22% and 1% | -6.15% and -20.8% | -20.3% and 23.3% | -40.6% and 0.3% | -6.3% and -13.2%
33 | CC(Cl)[N+](=O)[O-] (stereo not drawn) | 15.4% | -10.2% | 2.55% | 16.9% | 9% | 1.9%
34 | N.N.N.N.O=S(=O)([O-])[O-].[Co+3].[OH3+].[OH3+] | 2.25% | -0.6% | -22.5% | 26.1% | -4.7% | -0.15%
35 | CC(C)=CCN1CCC2(C)c3cc(O)ccc3CCC2C1 (stereo not drawn) | -9.9% | -8.8% | -0.8% | -31.2% | -6.5% | -2.1%
36 | CCOC(=O)C1C(=O)C(=O)N2CCc3c([nH]c4ccccc34)C12 (stereo not drawn) | 17.5% | 7.55% | 34% | 12.4% | -3% | 15.6%
37 | C1=C[N-]c2c3c(ccc2=C1)=CC=C[N-]3.C1=C[N-]c2c3c(ccc2=C1)=CC=C[N-]3.[Cl][Ru][Cl] | 70.3% (active) | 28.3% | 49% | 44.4% | 61% | 33.8%
38 | Cc1ccc2nc(NC(=O)C(=O)C3C(=O)NC(=S)NC3=O)sc2c1 | -2.75% | -19.1% | 2.85% | 2.4% | -8.95% | -40%
39 | CC12CC3OC(=O)C1COC14OC5(C2C1=O)C(O)(CCC1C4CC(O)C2(O)CC=CC(=O)C12C)C(=O)OC35C (stereo not drawn) | 5.85% | 7.95% | 8.3% | 11.2% | -1.3% | -40.8%
40 | CCOS(=O)OCC | 19% | 0.35% | -26.1% | 17.9% | 17.6% | 9.2%
41 | N#CC1(c2ccccc2)CCCC1 | 5.7% | 8.25% | -4.7% | 11.6% | -4.05% | 2.2%
42 | CC1=CC2C(C=C1)S(=O)(=O)N1CC21c1ccccc1 (stereo not drawn) | 20.9% | -31.4% | -11% | -8.3% | -20.6% | -3.9%
43 | CC(=O)c1ccccc1O.[Cr] | 3.05% | -32.3% | 19.3% | 3.75% | -18.3% | 21.2%
44 | CCN(CC)CCN1CC2CCCCC2C1 (stereo not drawn) | 4.25% | 0.35% | 1% | 5.45% | 11.6% | 3%
45 | COc1cc(C2c3cc4c(cc3C(O)[C@H]3COC(=O)C23)OCO4)cc(OC)c1O (stereo partly drawn) | -38.8% | -50.8% | -27.1% | -1.8% | -13.9% | 38.6%
46 | COc1ccc(C(N)Cc2cc(OC)c(OC)c(OC)c2)cc1 (stereo not drawn) | -14.9% | 6.1% | 2.9% | -10.5% | 7.8% | -8.6%
47 | O=C(COc1ccc(Cl)c(Cl)c1)Nc1ccc[n+](Cc2ccc(S(=O)(=O)F)cc2Cl)c1 | 52.5% | 27.9% | 17.6% | 58.2% | 4% | 8.5%
48 | CC1(C)CCCC(C)(C)N1[P-]C(=O)[P-]N1C(C)(C)CCCC1(C)C.[C-]#[O+].[C-]#[O+].[C-]#[O+].[C-]#[O+].[C-]#[O+].[C-]#[O+].[Fe].[Fe] (stereo not drawn) | -11.2% | 3.65% | -2% | 13.6% | -5.7% | 8.45%
